# Test results as given in paper PMC4336329 (PLoS ONE, 2015).
# The whole screen tested about 310,000 compounds, of which about 14,000 (4.5%) showed an effect of 50% or more. Effects have a minus sign here. Only a selection was taken, and strong results are over-represented in it overall.
# Molecular target: human ether-à-go-go-related gene (hERG) potassium channel (human, UniProt Q12809)
# Experiment: primary screen, population patch clamp on CHO cells stably expressing hERG; higher = less effect of the substance
# 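Further: peak tail current of the secondary pulse compared with the same well before compound.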
# human ether-à-go-go-related gene (hERG) potassium channel, sequence (Q12809 whole entry, looked up): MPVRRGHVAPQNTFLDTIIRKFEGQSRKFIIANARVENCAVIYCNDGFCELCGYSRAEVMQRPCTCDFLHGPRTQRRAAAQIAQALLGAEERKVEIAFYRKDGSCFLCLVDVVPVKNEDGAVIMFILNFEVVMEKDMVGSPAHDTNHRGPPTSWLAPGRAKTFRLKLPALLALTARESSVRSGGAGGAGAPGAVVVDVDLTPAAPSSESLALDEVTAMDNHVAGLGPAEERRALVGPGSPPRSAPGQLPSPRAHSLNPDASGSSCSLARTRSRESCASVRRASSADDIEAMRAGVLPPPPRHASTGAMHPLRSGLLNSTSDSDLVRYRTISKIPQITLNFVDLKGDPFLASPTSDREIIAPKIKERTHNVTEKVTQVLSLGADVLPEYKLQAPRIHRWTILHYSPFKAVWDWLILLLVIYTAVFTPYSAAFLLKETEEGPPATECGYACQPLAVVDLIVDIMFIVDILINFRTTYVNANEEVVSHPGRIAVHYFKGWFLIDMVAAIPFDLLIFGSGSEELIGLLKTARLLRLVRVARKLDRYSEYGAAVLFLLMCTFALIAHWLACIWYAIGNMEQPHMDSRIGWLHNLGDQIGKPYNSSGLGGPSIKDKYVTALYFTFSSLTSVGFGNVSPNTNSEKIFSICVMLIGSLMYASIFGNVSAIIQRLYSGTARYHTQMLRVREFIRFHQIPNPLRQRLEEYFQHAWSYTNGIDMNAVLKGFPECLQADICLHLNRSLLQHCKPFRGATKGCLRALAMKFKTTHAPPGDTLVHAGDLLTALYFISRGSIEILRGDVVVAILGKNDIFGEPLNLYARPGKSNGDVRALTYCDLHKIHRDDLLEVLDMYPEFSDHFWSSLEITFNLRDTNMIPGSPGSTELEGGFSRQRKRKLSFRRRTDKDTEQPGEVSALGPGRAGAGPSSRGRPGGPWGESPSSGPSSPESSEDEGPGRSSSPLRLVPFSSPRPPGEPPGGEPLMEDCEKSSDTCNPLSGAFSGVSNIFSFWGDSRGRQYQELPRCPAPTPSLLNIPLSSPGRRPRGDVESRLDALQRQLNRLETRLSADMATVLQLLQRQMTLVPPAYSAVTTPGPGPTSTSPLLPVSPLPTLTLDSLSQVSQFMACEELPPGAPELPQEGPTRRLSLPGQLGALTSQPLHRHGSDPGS
row,Compound,"hERG current change (%, negative = inhibition) at 10uM"
1,CN1CCN(c2ccc(NC(=O)c3ccc4c(c3)OCCO4)cc2Cl)CC1,-81.2%
2,CC1(COS(N)(=O)=O)CCCCC1,1.76%
3,COc1ccccc1N1CCN(C(=O)c2sc3nc(-c4ccc(F)cc4)cn3c2C)CC1,-34%
4,COc1ccc(NC(=O)c2ccccc2NC(=O)CN2CCCCCC2)cc1,8.82%
5,Nc1ccccc1NC(=O)NC(=O)c1ccccc1,12.5%
6,CC1(C)Cc2c(sc3c2C2=NCCN2C=N3)CS1.Cl,-16.3%
7,CCCn1c(SCC(=O)Nc2ccc3c(c2)OCCO3)nnc1-c1ccco1,-66.1%
8,Cc1[nH]n(-c2cccc([N+](=O)[O-])c2)c(=O)c1-c1ccccc1,15.8%
9,O=C(COC(=O)c1cc([N+](=O)[O-])ccc1N1CCOCC1)Nc1ncc(Cl)cc1Cl,-29.2%
10,COc1ccc(-c2c(C)oc3c(CN4CCOCC4)c(O)ccc3c2=O)cc1,7.31%
11,CCOc1ccc(CN(C)C(=O)Cc2c[nH]c3ccccc23)cc1,12%
12,O=C(c1ccc2c(c1)OCCO2)C1CCN(C(=O)c2ccc(F)c(F)c2)CC1,-15.7%
13,CCOc1ccc(NC(=O)COc2ccc3c(c2)CCC3)cc1OC,3.04%
14,Cc1cc(C)c2nc(N3CCC(C(=O)NCc4cccnc4)CC3)sc2c1,-79%
15,O=C(Nc1cccnc1)c1cccc(-c2cc3ccccc3oc2=O)c1,14.5%
16,COc1ccc(NC(=O)Cn2nnc(C(=O)NCc3cccs3)c2N)cc1,13.9%
17,CCCCN(C)C(=O)C1CCN(Cc2cccnc2)CC1,9.71%
18,COc1cccc(NC(=O)NCc2ccc(F)cc2)c1,-5.73%
19,CCn1c(=O)cc(SCC(=O)NCCCN2CCN(c3ccccc3F)CC2)c2ccccc21,-62.2%
20,O=C(C[N+]1(CC#Cc2ccccc2)CCOCC1)c1ccccc1.[Br-],35.8%
21,CCOc1cc2oc(=O)c3c(c2cc1Cl)CCC3,7.75%
22,CCCCn1c2c(c(=N)c3c1CCC3)CCC2.I,-2.48%
23,COC(=O)C1=C(C)NC(C)=C(C(=O)O[C@@H]2CCCN(Cc3ccccc3)C2)[C@@H]1c1cccc([N+](=O)[O-])c1.Cl,9.68%
24,Cc1ccc(CNC(=O)C2CC(=O)OC23CCCC3)c(C)c1 (stereo not drawn),-0.109%
25,COc1ccc2[nH]c(CN3CCN(CC=C(C)C)C(CCO)C3)c(C)c2c1 (stereo not drawn),-17.1%
26,CCCCCNc1nc(N2CCCC2)c2c(c1C#N)CCN(C)C2,-72.8%
27,Cc1ccc(N/C(N)=N/c2nc(C)cc(C)n2)cc1,-68.7%

row,Compound,"hERG current change (%, negative = inhibition) at 10uM"
1,CSc1ccccc1NC(=O)CN(C)S(=O)(=O)c1ccc(F)cc1,-35.2%
2,CC1=C[C@H](C)[C@H](c2c(F)cccc2Cl)CC1=O,6.22%
3,Cc1ccc(S(=O)(=O)N2CCOCC2)cc1NC(=O)COC(=O)Cc1cccs1,-62.8%
4,CCN(Cc1ccccc1)S(=O)(=O)c1ccc(C(=O)N(CCCN(C)C)c2nc3cc(OC)ccc3s2)cc1.Cl,-58.3%
5,CCn1ccnc1CN(C)Cc1cn(-c2cccc(C)c2)nc1-c1cccc(F)c1,-18.3%
6,Cc1ccc2c(c1)N(CC(=O)N1CCCc3ccccc31)C(=O)CO2,-8.16%
7,Cc1nc(N2CCN(C(=O)c3ccco3)CC2)c2c3c(sc2n1)CC(C)CC3 (stereo not drawn),-63.9%
8,CCOc1ccccc1NS(=O)(=O)c1csc(C(N)=O)c1,11.7%
9,CCN(CC)CCCNC(=O)CNC(=O)c1nn(-c2ccc(OC)cc2)c(=O)c2ccccc12,23.8%
10,CC(C)NC(=O)c1cc(-c2cccs2)on1,-4.89%
11,Cc1ccccc1NC(=O)Cn1nnc(S(=O)(=O)c2ccc(C(C)(C)C)cc2)c1N,4.35%
12,O=C(Nc1ccc(CN2CCOCC2)cc1)c1ccc(Br)o1,1.56%
13,CN(CC(=O)Nc1ccccc1C(F)(F)F)C(=O)COc1ncnc2ccccc12,1.42%
14,CCNC(=O)/C(=C\C=C\c1ccccc1)NC(=O)c1ccc(Br)o1,-18.2%
15,COc1ccc(NC(=O)CSc2n[nH]c(-c3ccco3)n2)cc1,-2.42%
16,CCC(=O)Nc1nnc(SCC(=O)N2c3ccccc3CC2C)s1 (stereo not drawn),5.26%
17,Cc1c(CC(=O)N[C@H](C(=O)O)C(C)C)c(=O)oc2cc3c(cc12)CCC(C)(C)O3,23.1%
18,COc1ccc(Cl)cc1NC(=S)N1CCN(c2ncccn2)CC1,13.6%
19,COc1cc(Cl)c(CN2CCC(CO)(CCOc3ccccc3)CC2)cc1OC,-80.7%
20,O=C(Nc1ccccc1N1CCCC1)c1cccc(F)c1,6.24%
21,COCCCN1C(=O)C(O)=C(C(C)=O)C1c1cccc(F)c1 (stereo not drawn),7.18%
22,COc1ccccc1N(CC(=O)NCc1ccccc1)C(=O)CCC(=O)Nc1cc(C)ccn1,-9.35%
23,CC1CCC2C(=O)N(c3ccc(NC4CCN(Cc5ccccc5)CC4)c([N+](=O)[O-])c3)C(=O)C2C1 (stereo not drawn),-41.2%
24,Cc1ccc(S(=O)(=O)Nc2cc(C(=O)NCCN(C)C)ccc2N2CCCC2)cc1,-6.83%
25,O=C(Nc1ccccc1Cl)c1ccc2c(=O)n3c(nc2c1)CCC3,-6.14%
26,C=CCn1c(SCC(=O)NCCO)nc2sc(C)c(C)c2c1=O,11.6%
27,COc1ccccc1NC(=O)COC(=O)[C@@H]1CCCN1C(=O)c1cccs1,-40.6%
